PubChem BioAssay AID1159580 (chemical genetic matrix, 2015)
About 2,000 (36%) of roughly 5,500 compounds were called active. About 18% were inconclusive and are not listed. No stated cut-off is given here; in the data, active means normalized growth mostly below about 0.91 (no sharp cut-off); inconclusive means no clear call, values can overlap the other calls; inactive means mostly above about 0.92. The list shows a part of the results.

Experiment: chemical genetic growth profiling, strain panel (AID 1159580);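 further: tested at 20 µM; growth read once vehicle control cultures reached saturation at 30 °C; 1 = growth at the plate median or of vehicle wells; lower values mean less growth of the strain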
Conditions: growth OD

Measured: normalized growth

CCOP(=S)(OCC)Oc1nc(Cl)c(Cl)cc1Cl
active: S. cerevisiae deletion strains, locus YLR221C, strain rsa3, hits give low values 0.852 | S. cerevisiae deletion strains, locus YLR262C, strain YPT6 (second series), hits give low values 0.724 | S. cerevisiae deletion strains, locus YLR320W, strain mms22, hits give low values 0.828 | S. cerevisiae deletion strains, locus YMR205C, strain PFK2, hits give low values 0.842 | S. cerevisiae deletion strains, locus YNL071W, strain lat1, hits give low values 0.526 | S. cerevisiae deletion strains, locus YOR106W, strain vam3, hits give low values 0.844 | S. cerevisiae deletion strains, locus YOR270C, strain vph1, hits give low values 0.441
inactive: S. cerevisiae deletion strains, locus YJR075W, strain HOC1, hits give low values 0.999 | S. cerevisiae deletion strains, locus YKL009W, strain mrt4, hits give low values 1 | S. cerevisiae deletion strains, locus YKL068W, hits give low values 0.99 | S. cerevisiae deletion strains, locus YKL085W, strain MDH1 (second series), hits give low values 0.996 | S. cerevisiae deletion strains, locus YKL085W, strain MDH1, hits give low values 0.996 | S. cerevisiae deletion strains, locus YKL160W, strain elf1, hits give low values 0.974 | S. cerevisiae deletion strains, locus YKL190W, strain CNB1, hits give low values 0.996 | S. cerevisiae deletion strains, locus YKR001C, strain vps1, hits give low values 0.937 | S. cerevisiae deletion strains, locus YKR026C, strain gcn3, hits give low values 0.957 | S. cerevisiae deletion strains, locus YKR091W, strain srl3, hits give low values 0.948 | S. cerevisiae deletion strains, locus YLL001W, strain dnm1, hits give low values 0.927 | S. cerevisiae deletion strains, locus YLL026W, hits give low values 0.982 | S. cerevisiae deletion strains, locus YLL041C, strain sdh2, hits give low values 0.954 | S. cerevisiae deletion strains, locus YLR027C, strain aat2, hits give low values 0.967 | S. cerevisiae deletion strains, locus YLR039C, strain RIC1, hits give low values 0.898 | S. cerevisiae deletion strains, locus YLR058C, strain SHM2, hits give low values 0.998 | S. cerevisiae deletion strains, locus YLR102C, strain apc9, hits give low values 0.986 | S. cerevisiae deletion strains, locus YLR258W, strain gsy2, hits give low values 0.965 | S. cerevisiae deletion strains, locus YLR262C, strain YPT6, hits give low values 0.945 | S. cerevisiae deletion strains, locus YLR268W, strain sec22, hits give low values 0.986 | S. cerevisiae deletion strains, locus YLR330W, strain CHS5, hits give low values 1 | S. cerevisiae deletion strains, locus YLR342W, strain FKS1 (second series), hits give low values 1.05 | S. cerevisiae deletion strains, locus YLR342W, strain FKS1, hits give low values 0.945 | S. cerevisiae deletion strains, locus YLR357W, strain rsc2, hits give low values 0.932 | S. cerevisiae deletion strains, locus YLR370C, strain arc18, hits give low values 0.981 | S. cerevisiae deletion strains, locus YLR371W, strain rom2, hits give low values 0.999 | S. cerevisiae deletion strains, locus YLR384C, strain iki3, hits give low values 0.989 | S. cerevisiae deletion strains, locus YLR418C, strain cdc73, hits give low values 0.938 | S. cerevisiae deletion strains, locus YML016C, strain PPZ1, hits give low values 1 | S. cerevisiae deletion strains, locus YML032C, strain rad52, hits give low values 0.979 | S. cerevisiae deletion strains, locus YML120C, strain ndi1, hits give low values 0.946 | S. cerevisiae deletion strains, locus YML124C, strain tub3, hits give low values 0.99 | S. cerevisiae deletion strains, locus YMR058W, strain fet3, hits give low values 0.921 | S. cerevisiae deletion strains, locus YMR078C, strain ctf18, hits give low values 0.984 | S. cerevisiae deletion strains, locus YMR125W, strain sto1, hits give low values 0.97 | S. cerevisiae deletion strains, locus YMR129W, hits give low values 0.953 | S. cerevisiae deletion strains, locus YMR223W, strain ubp8, hits give low values 0.988 | S. cerevisiae deletion strains, locus YMR231W, strain pep5, hits give low values 0.968 | S. cerevisiae deletion strains, locus YMR263W, strain SAP30, hits give low values 1.04 | S. cerevisiae deletion strains, locus YMR307W, strain GAS1, hits give low values 0.873 | S. cerevisiae deletion strains, locus YNL067W, strain RPL9B, hits give low values 1 | S. cerevisiae deletion strains, locus YNL128W, strain TEP1, hits give low values 1.01 | S. cerevisiae deletion strains, locus YNL153C, strain GIM3, hits give low values 1.01 | S. cerevisiae deletion strains, locus YNL209W, strain ssb2, hits give low values 0.995 | S. cerevisiae deletion strains, locus YNL233W, strain BNI4, hits give low values 0.993 | S. cerevisiae deletion strains, locus YNL248C, strain rpa49, hits give low values 0.93 | S. cerevisiae deletion strains, locus YNL250W, strain rad50, hits give low values 0.974 | S. cerevisiae deletion strains, locus YNL271C, strain bni1, hits give low values 0.996 | S. cerevisiae deletion strains, locus YNL298W, strain CLA4, hits give low values 0.983 | S. cerevisiae deletion strains, locus YNL307C, strain MCK1, hits give low values 0.932 | S. cerevisiae deletion strains, locus YNL322C, strain KRE1 (second series), hits give low values 0.943 | S. cerevisiae deletion strains, locus YNL322C, strain KRE1, hits give low values 0.998 | S. cerevisiae deletion strains, locus YNR049C, strain mso1, hits give low values 0.959 | S. cerevisiae deletion strains, locus YNR052C, strain pop2, hits give low values 0.994 | S. cerevisiae deletion strains, locus YOL006C, strain TOP1, hits give low values 0.861 | S. cerevisiae deletion strains, locus YOL012C, strain htz1 0.789 | S. cerevisiae deletion strains, locus YOL147C, strain pex11, hits give low values 0.977 | S. cerevisiae deletion strains, locus YOR001W, strain rrp6, hits give low values 0.986 | S. cerevisiae deletion strains, locus YOR061W, strain CKA2, hits give low values 0.998 | S. cerevisiae deletion strains, locus YOR069W, strain VPS5, hits give low values 0.997 | S. cerevisiae deletion strains, locus YOR070C, strain gyp1, hits give low values 0.982 | S. cerevisiae deletion strains, locus YOR080W, strain dia2, hits give low values 1 | S. cerevisiae deletion strains, locus YOR083W, strain WHI5, hits give low values 0.923 | S. cerevisiae deletion strains, locus YOR136W, strain idh2, hits give low values 0.992 | S. cerevisiae deletion strains, locus YOR144C, strain elg1, hits give low values 0.987 | S. cerevisiae deletion strains, locus YOR184W, strain ser1, hits give low values 0.99 | S. cerevisiae deletion strains, locus YOR265W, strain rbl2, hits give low values 0.976 | S. cerevisiae deletion strains, locus YOR290C, strain snf2, hits give low values 0.941 | S. cerevisiae deletion strains, locus YOR316C, strain cot1, hits give low values 0.991 | S. cerevisiae deletion strains, locus YPL051W, strain arl3, hits give low values 0.974 | S. cerevisiae deletion strains, locus YPL055C, strain LGE1, hits give low values 1.04 | S. cerevisiae deletion strains, locus YPL078C, strain atp4, hits give low values 0.97 | S. cerevisiae deletion strains, locus YPL106C, strain sse1, hits give low values 0.933 | S. cerevisiae deletion strains, locus YPL240C, strain hsp82, hits give low values 0.979 | S. cerevisiae deletion strains, locus YPL241C, strain CIN2, hits give low values 1 | S. cerevisiae deletion strains, locus YPR119W, strain clb2, hits give low values 0.974 | S. cerevisiae deletion strains, locus YPR141C, strain kar3, hits give low values 0.986 | S. cerevisiae deletion strains, locus YPR163C, strain tif3, hits give low values 1.02 | S. cerevisiae deletion strains, locus YPR167C, strain met16, hits give low values 0.99 | S. cerevisiae deletion strains, strain wtn01, hits give low values 0.991 | S. cerevisiae strains, strain wild type, hits give low values 0.995
